Data on five compounds can be found in PubChem BioAssay AID1498 (National Center for Advancing Translational Sciences (NCATS), 2009).

Structures are written as SMILES. Results filed as inconclusive are left out. The source made the active and inactive calls. The call rests on the fitted dose curve.

This assay is described as follows: Confirmation Concentration-Response Assay for Modulators of Lamin A Splicing. Conditions: HeLa lamin A splicing GFP/RFP minigene, Acumen, 48 h; RFP activity: RFP channel at top concentration, at 46.1 µM; ratio activity: GFP/RFP ratio at top concentration, at 46.1 µM; series mostly up to 46.1 µM; GFP activity change, negative = decrease: at the top concentration. The source says: NCGC Assay Overview: Hutchinson-Gilford Progeria Syndrome (HGPS) is a pediatric premature aging disease caused by a spontaneous mutation in the lamin A/C (LMNA) gene. The mutation activates a cryptic splice site in the LMNA pre-mRNA which results in production of a pre-lamin A protein that cannot be processed properly. The mutant protein accumulates in the nucleus and negatively affects numerous cellular functions. Correction of the splicing defect in HGPS patient cells using a targeted oligonucleotide (exo11) leads to reversal of the cellular disease phenotypes. To identify small molecule modulators of aberrant LMNA splicing, a homogenous assay was constructed in HeLa cells that used a GFP containing minigene to report on correction of aberrant splicing in lamin A and a RFP (DsRed2) to report on cell viability, uniformity and nonspecific effects on the assay signal. This assay was adapted to laser-scanning microplate cytometry (Acumen, TTP Labtech) where miniaturization of the assay to a 1,536-well plate format was possible. Select compounds active in the primary screen (AID 1487) were chosen for confirmation based on potency, efficacy, SAR and activity in other assays in PubChem and at NCGC. References: Bowen, W. P.; Wylie, P. G. Application of Laser-Scanning Fluorescence Microplate Cytometry in High Content Screening. Assay Drug Dev Technol 2006;4:209-221. Scaffidi P, Misteli T. Reversal of the cellular phenotype in the premature aging disease Hutchinson-Gilford progeria syndrome. Nat. Med. 2005;11:440-445.
NCGC Assay Protocol Summary: Reagents/Controls: Stable clones expressing DsRed2 and lamin A-EGFP were generated by Cell and Molecular Technologies in S3 HeLa cells. HeLa cells were prepared for the assay when they were 70-90% confluent. The cells were counted and resuspended in Opti-MEM I (no phenol red; Gibco), 2% FBS, 1% penicillin/ streptomycin (Gibco) at concentration of 120 cells/uL concentration. The suspension was passed through a Falcon basket filter with pore size 40um (Beckton Dickson). Control titrations: column […] 1536-well plate contained a sixteen point titration (1:2 dilutions) in duplicate of ancitabine (Sigma: A8598) beginning at 40 uM final concentration. Column 2 contained a sixteen point titration (1:2 dilutions) of cycloheximide beginning at 1.4 mM final concentration. Column 3 contained ancitabine at 40 uM and column 4 contained was the vehicle control (0.5% DMSO final concentration). Assay Steps: 5 uL of HeLa cells were plated in Aurora LoBase black clear bottom (cyclic-olefin polymer) 1536-well plates at a final density of 600 cells/well. Controls and library compounds were added with a 1536-well pin array using the Kalypsys pin-tool. The plates were then incubated for 48 hrs in a cell-culture incubator (37 °C; 5% CO2, 98% humidity). Following incubation the plates were read on the Acumen Explorer using the 488 nm laser. Data was collected on objects between 10 and 100 um in size. Cell objects were defined by a 15 um width x 10 um depth filter. The ratio of the total object intensity in PMT1 (500-530 nm emission; GFP) over PMT3 (575-640 nm emission; RFP) was calculated for analysis. Keywords: NIH Roadmap, MLSCN, MLI, MLSMR, qHTS, NCGC, lamin A, Progeria, RNA splicing.
In the case of `O=C(COc1ccc(Br)cc1)NNC(=S)NC(=O)c1ccccc1[N+](=O)[O-]`, the ratio activity was -24.6%; the RFP activity is 11.7%; the “GFP activity change, negative = decrease” value was -24.3% (inactive).

Take `O=C(CCCN1CC=C(n2c(=O)[nH]c3ccccc32)CC1)c1ccc(F)cc1`: the “GFP activity change, negative = decrease” value is -20.4% (inactive); the ratio activity was -13.7%; the RFP activity is -6.45%.

As for `Cc1nc2ccc(NC(=O)c3ccc(Cl)c(S(=O)(=O)N(C)c4ccccc4)c3)cc2s1`, the RFP activity is -26.7%; the ratio activity was -11.5%; the “GFP activity change, negative = decrease” value is -33.3% (inactive).

For the compound `Cc1ccc(S(=O)(=O)N(CC(=O)Nc2ccccc2C(=O)O)c2cccc(Cl)c2C)cc1`, the RFP activity is 26.8%; the ratio activity was -14.3%; the “GFP activity change, negative = decrease” value is 7.34% (inactive).

In the case of `O=C(c1ccc(Cl)c(Cl)c1)N1CCC(=O)N(C(COCc2cccc(C(F)(F)F)c2)Cc2ccccc2)CC1` (stereo not given), the RFP activity came out at 13.3%; the ratio activity was -24.5%; the “GFP activity change, negative = decrease” value was -32.8% (inactive).
